# Laboratory results taken from PubChem BioAssay (Tox21).
# “And” between values parts separate entries of the source, which are not always exact repeats. Equal entries are not always repeated. Records with an inconclusive call do not appear. A call without a number means that no potency is given here. A structure can be active in one record and inactive in another. The source made the active and inactive calls. Unless noted, calls come from the whole dose curve; as a rule, active = well fitted curve in the direction sought with a large enough effect in the repeat runs; inconclusive = weak or mixed curves; inactive = no such curve, though single readings can be large; an effect the other way counts as inactive or inconclusive.
# Experiment: qHTS assay to identify small molecule antagonists of the estrogen related receptor (ERR) signaling pathway from Tox21 library (AID 1224848); note: nearly all actives have a fitted effect of over 50% in size; note: potency is the fitted concentration of half-maximal effect
# Settings: ERR reporter cell line, luciferase antagonist mode, 18 h; series mostly up to 92.4 µM
# Method in brief: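 ERR reporter cell line (from NTP) seeded 2,000 cells/well, rested 6 h at 37 C/5% CO2, then pin-dosed with compounds in DMSO. After 18 h at 37 C, ONE-Glo added; luminescence read after 30 min at room temperature.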
row,SMILES,Potency
1,CC(=O)[O][Hg][c]1ccccc1,2.15 µM (active) and 3.44 µM (active) and 5.96 µM (active)
2,O=P1(N(CCCl)CCCl)NCCCO1 (stereo not drawn),inactive
3,COP(=O)(OC)C(O)C(Cl)(Cl)Cl (stereo not drawn),inactive
4,C[C@]12CCC(=O)C=C1CC[C@@H]1[C@@H]2CC[C@]2(C)C(=O)CC[C@@H]12,42.5 µM (active) and 54.5 µM (active)

# Experiment: qHTS assay to identify small molecule agonists of the estrogen related receptor (ERR) signaling pathway from Tox21 library (AID 1224849; calls by dose curve; note: nearly all actives have a fitted effect of over 15% in size)
# Settings: ERR reporter cell line, ONE-Glo luciferase, 18 h; at 42.5 µM (top of the series)
# Method in brief: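 ERR reporter cell line (NTP) seeded, rested 6 h at 37 C/5% CO2, then pinned with Tox21 compounds in DMSO. After 18 h at 37 C, ONE-Glo luciferase luminescence was read following 30 min at room temperature.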
row,SMILES,"activity change, positive = activation"
1,CC(=O)[O][Hg][c]1ccccc1,-71% (inactive)
2,O=P1(N(CCCl)CCCl)NCCCO1 (stereo not drawn),-7.16% (inactive)
3,COP(=O)(OC)C(O)C(Cl)(Cl)Cl (stereo not drawn),0.23% (inactive)
4,C[C@]12CCC(=O)C=C1CC[C@@H]1[C@@H]2CC[C@]2(C)C(=O)CC[C@@H]12,-23.4% (inactive)

# Same assay, conditions: ERR reporter cell line, ONE-Glo luciferase, 18 h; at 92.4 µM (top of the series)
row,SMILES,"activity change, positive = activation"
1,CC(=O)[O][Hg][c]1ccccc1,-80.3% (inactive) and -73.5% (inactive)
2,O=P1(N(CCCl)CCCl)NCCCO1 (stereo not drawn),-1.25% (inactive) and 0.0597% (inactive)
3,COP(=O)(OC)C(O)C(Cl)(Cl)Cl (stereo not drawn),-17% (inactive) and -12.3% (inactive)
4,C[C@]12CCC(=O)C=C1CC[C@@H]1[C@@H]2CC[C@]2(C)C(=O)CC[C@@H]12,-46.4% (inactive) and -41% (inactive)

# Experiment: qHTS RealTime-Glo MT Cell Viability Assay in HepG2 cells - 24 hour (AID 1224867); note: nearly all actives have a fitted effect of over 50% in size; note: potency is the fitted concentration of half-maximal effect
# Settings: RealTime-Glo luminescence; series mostly up to 76.8 µM
# Method in brief: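 Tox21 10K library screened in qHTS format on HepG2 cells carrying RealTime-Glo reagents. Compounds were added after a 5 h preincubation, and the luminescent signal from continuous culture was measured repeatedly during 40 h treatment.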
row,SMILES,Potency
1,CCCCCC[n+]1ccccc1,inactive
2,Nc1ccc(Cl)cc1,inactive
3,CCCCCCCCCCCCCCCCn1cc[n+](C)c1,inactive and 49.4 µM (active) and 43.8 µM (active)
4,CN(C)[C@@H]1C(=O)C(C(N)=O)=C(O)[C@@]2(O)C(=O)C3=C(O)c4c(O)cccc4[C@@](C)(O)[C@H]3[C@H](O)[C@@H]12,inactive
5,CC(=O)[O][Hg][c]1ccccc1,1.72 µM (active) and 1.95 µM (active) and 1.07 µM (active)
6,Cc1cc(-c2ccc(N)c(C)c2)ccc1N,inactive
7,N#CS,inactive
8,CCCCCCn1cc[n+](C)c1,inactive
9,CCCCCCCCCCn1cc[n+](C)c1,inactive
10,CCCCCCCCn1cc[n+](C)c1,inactive
11,C=CCOC(Cn1ccnc1)c1ccc(Cl)cc1Cl (stereo not drawn),inactive
12,Cc1cc(Cl)ccc1OCC(=O)O,inactive
13,CCCn1cc[n+](C)c1,inactive
14,CC(Cl)(Cl)C(=O)O,inactive
15,CCCC[n+]1cccc(C)c1,inactive
16,CCCC[n+]1ccc(C)cc1,inactive

row,SMILES,Potency
1,O=P1(N(CCCl)CCCl)NCCCO1 (stereo not drawn),inactive
2,CC[n+]1ccccc1,inactive
3,Nc1ccc(-c2ccc(N)c(Cl)c2)cc1Cl,inactive and 49 µM (active)
4,Nc1ccccc1,inactive
5,Nc1ccc(-c2ccc(N)cc2)cc1,inactive
6,O=C(O)c1ccccc1O,inactive
7,CCCC[n+]1ccccc1C,inactive
8,O=C(O)COc1ccc(Cl)cc1Cl,inactive
9,CCCC[N+]1(C)CCCC1,inactive
10,CC(=O)O,inactive
11,COP(=O)(OC)OC=C(Cl)Cl,inactive
12,COP(=O)(OC)C(O)C(Cl)(Cl)Cl (stereo not drawn),inactive
13,C[C@]12CCC(=O)C=C1CC[C@@H]1[C@@H]2CC[C@]2(C)C(=O)CC[C@@H]12,inactive
14,O=C(O)CC(O)(CC(=O)O)C(=O)O,inactive
15,Oc1cccc2cccnc12,inactive and 3.47 µM (active)
16,CCC[N+]1(C)CCCC1,inactive

# Experiment: qHTS RealTime-Glo MT Cell Viability Assay in HEK293 cells - 32 hour (AID 1224868); note: nearly all actives have a fitted effect of over 50% in size; note: potency is the fitted concentration of half-maximal effect
# Settings: RealTime-Glo luminescence; series mostly up to 76.8 µM
# Method in brief: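 Luminescence generated by NanoLuc from substrate produced by living HEK293 cells served as the viability signal. Each value reflects the reading at its stated time point during continuous 40 h compound exposure at 37 C.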
row,SMILES,Potency
1,Nc1ccc(Cl)cc1,inactive
2,CN(C)[C@@H]1C(=O)C(C(N)=O)=C(O)[C@@]2(O)C(=O)C3=C(O)c4c(O)cccc4[C@@](C)(O)[C@H]3[C@H](O)[C@@H]12,inactive
3,CC(=O)[O][Hg][c]1ccccc1,306 nM (active) and 977 nM (active) and 239 nM (active)
4,Cc1cc(-c2ccc(N)c(C)c2)ccc1N,inactive
5,N#CS,inactive
6,CCCCCCn1cc[n+](C)c1,19.7 µM (active) [middle of 5 runs]
7,CCCCCCCCn1cc[n+](C)c1,3.86 µM (active) and 3.12 µM (active) and 3.93 µM (active)
8,C=CCOC(Cn1ccnc1)c1ccc(Cl)cc1Cl (stereo not drawn),21.9 µM (active) and 38.9 µM (active)
9,Cc1cc(Cl)ccc1OCC(=O)O,inactive
10,CCCn1cc[n+](C)c1,inactive
11,CC(Cl)(Cl)C(=O)O,inactive
12,CCCC[n+]1cccc(C)c1,inactive
13,CCCC[n+]1ccc(C)cc1,inactive
14,O=P1(N(CCCl)CCCl)NCCCO1 (stereo not drawn),inactive
15,CC[n+]1ccccc1,inactive and 38.6 µM (active)
16,Nc1ccc(-c2ccc(N)c(Cl)c2)cc1Cl,12.4 µM (active) and 18.2 µM (active) and 21.9 µM (active)
17,Nc1ccccc1,inactive
18,Nc1ccc(-c2ccc(N)cc2)cc1,inactive
19,O=C(O)c1ccccc1O,inactive
20,CCCC[n+]1ccccc1C,inactive
21,O=C(O)COc1ccc(Cl)cc1Cl,inactive
22,CCCC[N+]1(C)CCCC1,inactive
23,CC(=O)O,inactive
24,COP(=O)(OC)OC=C(Cl)Cl,inactive
25,COP(=O)(OC)C(O)C(Cl)(Cl)Cl (stereo not drawn),inactive
26,C[C@]12CCC(=O)C=C1CC[C@@H]1[C@@H]2CC[C@]2(C)C(=O)CC[C@@H]12,27.1 µM (active) and inactive
27,O=C(O)CC(O)(CC(=O)O)C(=O)O,inactive
28,Oc1cccc2cccnc12,20.7 µM (active) and 5.49 µM (active) and inactive
29,CCC[N+]1(C)CCCC1,inactive
